uPA generation: inhibitors of cell surface uPA generation; cell surface uPA generation assay, qHTS; Potency, µM (highest dose often 38.3 µM), inactives show at the highest dose activity change, negative = inhibition, actives largely listed as inhibitors; 0.31% of 330,000 active; AID 540303; active = well fitted inhibition curve with a large enough effect; inconclusive = small, poorly fitted or top-dose-only effect; inactive = no such curve, though single readings can be large or run the other way; tested in mouse RAW 264.7 cells; note: potency is the fitted concentration of half-maximal effect; % is set by controls: 0 for no effect and ±100 for the full control effect; nearly all actives have a fitted effect of over 55% in size
Gal4-VP16 FLuc: Gal4-VP16 reporter inhibition counter-screen; Drosophila S2 Gal4-VP16 UAS-luciferase, luminescence, 20 h; Potency, µM (doses to about 53.6 µM), inactives show top-dose activity, negative = inhibition, usual class: inhibitors; 3.5% of 310,000 active;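 note: Gal4-VP16 expression switched on by copper sulfate through the metallothionein promoter; potency is the fitted concentration of half-maximal effect; % is set by controls: 0 for no effect and ±100 for the full control effect; nearly all actives have a fitted effect of over 50% in size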
TRPV1 potentiator: potentiators of human vanilloid receptor 1 (TRPV1); Q8NER1; TRPV1-expressing cells, Fluo-8 calcium influx, capsaicin EC20 potentiation; potentiation, % at 8.33 µM; 0.02% of 320,000 active; AID 540277; in the data active = potentiation above about 80%; inconclusive = between about 30% and that limit; note: 0% is about no effect
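Cells expressing TRPV1 were dye-loaded with Fluo-8 and read kinetically: 10 s baseline, 3 min after compound (agonist portion), then 2 min after EC20 capsaicin (allosteric enhancer portion). Calcium-bound dye fluorescence at 480/520 nm.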
TRPV1 ag: human TRPV1 agonism; Q8NER1; TRPV1-expressing cells, Fluo-8 calcium influx, agonist mode; activation, % at 8.33 µM; 0.19% of 320,000 active; AID 540275; in the data active = activation above about 80%; inconclusive = between about 30% and that limit; note: 0% is about no effect
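Fluo-8 calcium influx in TRPV1-expressing cells, kinetic read (ex 480/em 520 nm). Compound added and read 3 min for agonist activity, followed by capsaicin at EC20 final and 2 min further read for enhancement.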
RORgamma inh: blocks mouse ROR gamma transcriptional activity; P51450; Drosophila S2 Gal4-RORgamma UAS-luciferase reporter, 20 h; Potency, µM (series often up to 53.6 µM), for inactives: top-dose activity change, negative = inhibition, most hits filed as inhibitors; 5.4% of 310,000 active; note: potency is the fitted concentration of half-maximal effect; % is set by controls: 0 for no effect and ±100 for the full control effect; nearly all actives have a fitted effect of over 60% in size
Target sequence (P51450 whole entry, looked up, the tested form may be a part): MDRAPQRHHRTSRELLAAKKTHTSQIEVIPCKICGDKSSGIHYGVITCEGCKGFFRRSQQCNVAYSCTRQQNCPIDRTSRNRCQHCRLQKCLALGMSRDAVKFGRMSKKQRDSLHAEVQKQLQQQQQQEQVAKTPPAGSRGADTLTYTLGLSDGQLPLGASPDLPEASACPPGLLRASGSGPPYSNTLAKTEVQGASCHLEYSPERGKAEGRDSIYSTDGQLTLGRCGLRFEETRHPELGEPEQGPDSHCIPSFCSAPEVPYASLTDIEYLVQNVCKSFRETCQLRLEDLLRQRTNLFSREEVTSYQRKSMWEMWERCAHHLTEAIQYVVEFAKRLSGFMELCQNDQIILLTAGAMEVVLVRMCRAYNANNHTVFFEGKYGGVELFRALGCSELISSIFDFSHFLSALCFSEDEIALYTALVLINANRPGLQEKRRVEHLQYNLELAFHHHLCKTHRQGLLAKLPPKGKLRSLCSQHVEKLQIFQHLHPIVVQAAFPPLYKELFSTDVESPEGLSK
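Compounds are pin-transferred onto Drosophila Schneider cells expressing a copper-inducible Gal4–ROR gamma transactivation domain fusion. After 1 hr, copper sulfate is added to 700 uM final; luciferase is read 20 hr later.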
* marks the source's active call; other numbers are inactive results; ? = inconclusive; nt = no result shown; [ ] = dose if it differs, or a comment. In the library only some 5.8% were active in any assay of this set; here they are far more common. Unless noted, calls come from the whole dose curve; as a rule, active = well fitted curve in the direction sought with a large enough effect; inconclusive = small, poorly fitted or top-dose-only effect, or another doubt; inactive = no such curve, though single readings can be large; an effect the other way counts as inactive or inconclusive.

SMILES	uPA generation	Gal4-VP16 FLuc	TRPV1 potentiator	TRPV1 ag	RORgamma inh
CC(=O)c1cccc(NC(=S)NC(=O)c2ccc(Cl)cc2)c1	-13%	8.9µM*	-3	4	7.1µM*
C[C@H](NC(=O)c1nc[nH]c1C(=O)NC1CCN(C(=O)OC(C)(C)C)CC1)C(=O)OCc1ccccc1	7%	?	8	6	14µM*
O=C(NC(=S)NCCO)c1cn(-c2ccccc2)nc1-c1ccccc1	6%	?	1	2	10µM*
CCOC(=O)c1sc(-c2ccc(C)cc2)c(C#N)c1C	-1%	5%	21	0	16%
O=C(N/N=C/c1cc(Br)cs1)c1c[nH]c2ccccc12	-13%	?	nt	nt	4%
O=C(CN1C(=O)S/C(=C/c2cc(Br)cs2)C1=O)N1CCOCC1	5%	2%	10	6	1%
CC1(C(=O)NCc2ccc(F)cc2)Oc2ccccc2NC1=O (stereo unspecified)	4%	0.32µM*	-8	-3	-57%
COc1ccc(CNC(=O)C(C)N(Cc2ccccc2OC)C(=O)c2snc(C(N)=O)c2N)cc1 (stereo unspecified)	3%	24%	-16	1	10µM*
CCC(=O)Nc1ccc(Cl)c(NC(=S)NC(=O)c2ccco2)c1	-13%	?	-1	-4	36%
COc1cccc([C@@H]2Oc3ccc(OC)cc3C(=O)[C@H]2OC(=O)NS(=O)(=O)c2ccc(C)cc2)c1	nt	4%	nt	nt	?
CC(C)c1nc2sc3c(=O)[nH]cnc3c2c2c1CCC2	-1%	-9%	-19	-1	33%
C=C/C(C)=C/CC1C(=C)CCC2C(C)(C(=O)O)CCCC12C (stereo unspecified)	23%	-3%	-6	-3	14%
CCOC(=O)CNC(=O)CSc1nnc(NC(=O)c2ccc(C)cc2)s1	-15%	6.3µM*	-10	4	5.6µM*
Cc1cc(C)nc(/N=C(\N)Nc2ccc(OCc3ccccc3)cc2)n1	-12%	?	-4	30	21%
C=CCn1c(CC(C)(C)C)nc2ccccc21	-2%	-6%	6	4	11µM*
CCCCn1c(CNC(=O)c2cccs2)nc2ccccc21	1%	?	-2	17	11µM*
CCc1n[nH]c(=S)n1/N=C/C(C)=C\c1ccccc1	8%	5.6µM*	-5	3	7.1µM*
CN(C(=O)CCc1nnc(CCCCc2ccccc2)o1)C1CC(C)(C)NC(C)(C)C1	nt	4.5µM*	-5	4	2µM*
O=C(Nc1nnc(-c2ccccn2)o1)c1cccc(Cl)c1	3%	1µM*	8	-1	0.71µM*
O=C(N/N=C\C=C\c1ccco1)c1cncc(Br)c1	0%	?	-15	4	2.2µM*
Cc1ccccc1N=C/C=C1\N(C)c2ccccc2C1(C)C	-4%	13µM*	-3	-4	?
O=C(OCC(=O)N1CCOCC1)c1ccc(Br)cc1	-1%	1%	8	1	14%
O=[N+]([O-])c1c(C(Cl)Cl)nn(-c2ccccc2)c1N1CCCC1	-9%	?	-1	18	7.1µM*
COc1ccc(-c2csc(NC(=S)NC(=O)c3ccco3)n2)cc1	-2%	-2%	5	2	7.1µM*
Cc1ccc(NC(=O)O/N=C/c2c(C)nn(C(C)(C)C)c2C)cc1Cl	-7%	0.28µM*	-14	-5	0.28µM*
SMILES	uPA generation	Gal4-VP16 FLuc	TRPV1 potentiator	TRPV1 ag	RORgamma inh
COc1ccc(-c2cnc3n2CCCCC3)cc1	-2%	-3%	-19	13	?
O=C(N/N=C(\c1ccccc1)c1cccnc1)c1ccc(O)cc1	4%	7%	3	1	12%
COC(=O)C1=C(C)N(C)C(=S)NC1c1c(OC)ccc2ccccc12 (stereo unspecified)	-2%	?	?	1	7.9µM*
COc1ccc2nc(NC(=O)C3COc4ccccc4O3)sc2c1 (stereo unspecified)	1%	-51%	nt	nt	?
CCCc1cc(=O)[nH]c(SCC(=O)Nc2sc3c(c2C#N)CCC(C)C3)n1 (stereo unspecified)	-3%	3%	12	-1	14%
COCCNc1ncnc2ccc(-c3c(C)noc3C)cc12	nt	13%	nt	nt	-36%
Cc1cccc(CS(=O)(=O)c2ncc(Cl)c(C(=O)Nc3nnc(C(C)C)s3)n2)c1	-3%	?	-10	4	0.022µM*
COC(=O)C1=C(C)N(Cc2ccccc2)C(=NCC(C)C)N[C@H]1c1ccc(Br)cc1	nt	7.1µM*	-5	?	1.8µM*
O=C1c2ccccc2NC(c2cccc([N+](=O)[O-])c2)N1O (stereo unspecified)	0%	-1%	16	2	?
CCN(C(=O)CSc1nnnn1-c1ccccc1)C1CCS(=O)(=O)C1 (stereo unspecified)	3%	4%	2	-9	9%
Cc1ccc2cc(C)c3nnc(SCc4ccc(C(=O)O)cc4)n3c2c1C	-6%	-9%	5	1	-15%
C=CCC(O)CC1C2C(CC(O)CC=C)C3C1C3C2OC(C)(C)C (stereo unspecified)	nt	1%[10 µM]	nt	nt	-6%[10 µM]
COc1ccc(C2CN=NC23CCc2ccccc2C3=O)cc1 (stereo unspecified)	4.5µM*	4%	-3	13	28%
CCCc1ccc(-c2cc(C(=O)N/N=C/c3ccc([N+](=O)[O-])o3)c3ccccc3n2)cc1	-16%	8.9µM*	11	-4	7.1µM*
CC(=O)Nc1ccc(C(=O)Nc2ccc3c(c2)OCO3)cc1	-3%	-5%	-14	-1	?
Nc1ccc(-c2nc3cc(N)ccc3s2)cc1	-13%	?	-3	-2	7.9µM*
CCCc1nc2ccccc2c(=O)n1/N=C/c1ccc(O)cc1O	-11%	20µM*	28	-5	?
Cc1cccc(CNc2ncnc3ccc(-c4c(C)noc4C)cc23)c1	nt	13%	nt	nt	2µM*
O=C(NCc1ccc(Cl)cc1)c1ccc(-c2ccccc2C(F)(F)F)o1	-4%	-13%	2	-1	-9%
CC1CCN(c2ccc(NC(=O)c3ccc(Br)o3)cc2)CC1	-5%	-4%	-14	?	-21%
Cc1cccn2cc(COc3ccc(-c4ccccc4)cc3)nc12	-11%	?	25	-1	13µM*
Cc1c(/C=N\NC(=O)C2COc3ccccc3O2)c2ccccc2n1C (stereo unspecified)	-9%	-5%	-6	-2	-8%
Cc1ccc(C2=Nc3ccccc3SC(c3cccc([N+](=O)[O-])c3)C2)cc1 (stereo unspecified)	5%	13µM*	-13	?	5.6µM*
c1ccc2sc(NN=C3CCCCCC3)nc2c1	-15%	?	-10	16	4µM*
Cc1ccc(C)c2sc(NC(=O)c3nc4ccccc4s3)nc12	-1%	1µM*	9	0	1µM*
CN(C)c1ccc(NC(=O)c2cnsn2)cc1	-6%	10µM*	-17	19	10µM*
C[C@@](N)(C(=O)O)c1cccc(CC(=O)O)c1	nt	-4%	nt	nt	13%
O=[N+]([O-])c1ccc(CSc2ncnc3ccccc23)cc1	2%	23%	3	6	7.9µM*

High-throughput results from PubChem.
